Active and inactive are the calls of the source. The calls were made as follows: active = hit-call score of the fitted dose curve at least 0.9, where 1 is the maximum; inactive = score below 0.9.
Legend:
Settings in all cases: mRNA level, 48 h; actives raise or lower the signal
[1] = read-out: Bcl-2 (BAX) gene, BAX (gene 581); test: LTEA_HepaRG_BAX: Life Technologies and Expression Analysis (LTEA) Assay for Bcl-2 (BAX) gene using HepaRG (AID 2283470)
Summary of the method: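 Cells were thawed, plated for 48 h, moved to serum-free induction medium and dosed for 48 h (highest concentration 100 uM, half-log steps, 0.5% DMSO). Total RNA was then analysed for BAX expression by qRT-PCR.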

[2] = read-out: adenosine kinase (ADK) gene, ADK (gene 132); test: LTEA_HepaRG_ADK: Life Technologies and Expression Analysis (LTEA) Assay for adenosine kinase (ADK) gene using HepaRG (AID 2283471)
Summary of the method: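 Following 48 h exposure of HepaRG cells in 0.5% DMSO (top concentration 100 uM, duplicate wells), ADK mRNA induction or suppression was measured by qRT-PCR, normalised to ACTB/GAPDH/POLR2A, and fitted bidirectionally relative to vehicle.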

[3] = read-out: Alpha-fetoprotein (AFP) gene, AFP (gene 174); test: LTEA_HepaRG_AFP: Life Technologies and Expression Analysis (LTEA) Assay for Alpha-fetoprotein (AFP) gene using HepaRG (AID 2283472)
Summary of the method: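 Chemicals were tested on differentiated HepaRG cells for 48 hours at eight concentrations up to 100 uM, with 0.5% DMSO as vehicle. AFP expression was then quantified by qRT-PCR and analyzed for gain or loss relative to DMSO.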

[4] = read-out: BCL2L11 (gene 10018); test: LTEA_HepaRG_BCL2L11: Life Technologies and Expression Analysis (LTEA) Assay for Bcl-2 (BCL2L11) gene using HepaRG (AID 2283473)
Summary of the method: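 Differentiated human HepaRG cells in serum-free induction medium were exposed in duplicate for 48 h to eight concentrations (top 100 uM, half-log steps, 0.5% DMSO). BCL2L11 mRNA was quantified by TaqMan qRT-PCR, normalized to ACTB/GAPDH/POLR2A, bidirectional fit versus DMSO.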

[5] = read-out: Apoptosis regulator Bcl-2 (Homo sapiens) (UniProt P10415); test: LTEA_HepaRG_BCL2: Life Technologies and Expression Analysis (LTEA) Assay for Bcl-2 gene using HepaRG (AID 2283475)
Summary of the method: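 Plated human HepaRG cells are exposed to test chemicals for 48 h across eight concentrations from 100 uM downward in half-log steps (0.5% DMSO). BCL2 expression is then measured by qRT-PCR with housekeeping normalisation and fitted bidirectionally against vehicle.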

[6] = read-out: Bcl-2 (BID) gene, BID (gene 637); test: LTEA_HepaRG_BID: Life Technologies and Expression Analysis (LTEA) Assay for Bcl-2 (BID) gene using HepaRG (AID 2283476)
Summary of the method: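 Cells are plated, cultured 48 h, switched to serum-free induction medium, then dosed 48 h (100 uM top, half-log steps, 0.5% DMSO). RNA is isolated and BID expression read by qRT-PCR.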

[7] = read-out: Caspase-3 (Homo sapiens) (UniProt P42574); test: LTEA_HepaRG_CASP3: Life Technologies and Expression Analysis (LTEA) Assay for cysteine-aspartic acid protease (CASP3) using HepaRG (AID 2283477)
Summary of the method: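 Differentiated human HepaRG cells in serum-free induction medium were exposed 48 h to 8-point half-log concentrations from 100 uM (0.5% DMSO vehicle). CASP3 mRNA was measured by qRT-PCR, normalised to ACTB, GAPDH and POLR2A, with bidirectional fitting against DMSO.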

[8] = read-out: Cytochrome P450 (CYP24A1), CYP24A1 (gene 1591); test: LTEA_HepaRG_CYP24A1: Life Technologies and Expression Analysis (LTEA) Assay for Cytochrome P450 (CYP24A1) using HepaRG (AID 2283478)
Summary of the method: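 Differentiated HepaRG cells, pre-cultured 48 h, were exposed in duplicate for 48 h in serum-free induction medium to 8 half-log concentrations (top 100 uM, 0.5% DMSO). CYP24A1 mRNA was quantified by TaqMan qRT-PCR, normalized to ACTB/GAPDH/POLR2A, fitted bidirectionally versus DMSO.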

[9] = read-out: Cytochrome P450 (CYP1A2), CYP1A2 (gene 1544); test: LTEA_HepaRG_CYP1A2: Life Technologies and Expression Analysis (LTEA) Assay for Cytochrome P450 (CYP1A2) using HepaRG (AID 2283479)
Summary of the method: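 Differentiated human HepaRG cells in serum-free induction medium were exposed in duplicate for 48 h to 8-point half-log concentrations up to 100 uM in 0.5% DMSO. CYP1A2 mRNA measured by qRT-PCR, normalized to ACTB, GAPDH, POLR2A; bidirectional fit vs DMSO.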

[10] = read-out: cysteine-aspartic acid protease (CASP8), CASP8 (gene 841); test: LTEA_HepaRG_CASP8: Life Technologies and Expression Analysis (LTEA) Assay for cysteine-aspartic acid protease (CASP8) using HepaRG (AID 2283480)
Summary of the method: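 Concentration-response in duplicate up to 100 uM (half-log steps, 0.5% DMSO) on differentiated HepaRG cultures for 48 h. Expression change of CASP8 mRNA is determined by TaqMan qRT-PCR with housekeeping-gene normalization.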

[11] = read-out: Cytochrome P450 (CYP2B6), CYP2B6 (gene 1555); test: LTEA_HepaRG_CYP2B6: Life Technologies and Expression Analysis (LTEA) Assay for Cytochrome P450 (CYP2B6) using HepaRG (AID 2283481)
Summary of the method: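 Differentiated HepaRG cells, serum-free induction medium, exposed 48 h in duplicate to 8-point half-log concentrations from 100 uM in 0.5% DMSO. CYP2B6 mRNA by qRT-PCR, normalized to ACTB, GAPDH, POLR2A; bidirectional fit versus DMSO.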

[12] = read-out: Cytochrome P450 2C19 (Homo sapiens) (UniProt P33261); test: LTEA_HepaRG_CYP2C19: Life Technologies and Expression Analysis (LTEA) Assay for CYP2C19 using HepaRG (AID 2283482)
Summary of the method: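 Differentiated human HepaRG cells were exposed for 48 h in serum-free induction medium to 8 concentrations (top 100 uM, half-log steps, 0.5% DMSO). CYP2C19 mRNA was measured by qRT-PCR, normalized to ACTB/GAPDH/POLR2A, and fitted bidirectionally against DMSO.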

[13] = read-out: CYP2C8 (gene 1558); test: LTEA_HepaRG_CYP2C8: Life Technologies and Expression Analysis (LTEA) Assay for CYP2C8 using HepaRG (AID 2283483)
Summary of the method: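 This is a transcriptional endpoint in HepaRG cultures: 48 h exposure, highest concentration 100 uM. CYP2C8 mRNA is quantified by TaqMan qRT-PCR.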

[14] = read-out: CYP2C9 (gene 1559); test: LTEA_HepaRG_CYP2C9: Life Technologies and Expression Analysis (LTEA) Assay for CYP2C9 using HepaRG (AID 2283484)
Summary of the method: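 Eight-point concentration-response (highest 100 uM, half-log dilutions) in HepaRG cells for 48 h; CYP2C9 expression by qRT-PCR normalized to ACTB, GAPDH, POLR2A. Bidirectional fit, DMSO baseline.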

[15] = read-out: CYP2E1 (gene 1571); test: LTEA_HepaRG_CYP2E1: Life Technologies and Expression Analysis (LTEA) Assay for CYP2E1 using HepaRG (AID 2283485)
Summary of the method: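 Readout is qRT-PCR of CYP2E1 mRNA, normalized to three housekeeping genes and fitted bidirectionally against 0.5% DMSO. HepaRG cells were dosed 48 h at eight concentrations, highest 100 uM with half-log dilutions.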

[16] = read-out: CYP4A11 (gene 1579); test: LTEA_HepaRG_CYP4A11: Life Technologies and Expression Analysis (LTEA) Assay for CYP4A11 using HepaRG (AID 2283486)
Summary of the method: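 Differentiated HepaRG cells, serum-free induction medium, exposed 48 h in duplicate to 8-point half-log series from 100 uM in 0.5% DMSO. CYP4A11 mRNA measured by qRT-PCR, normalized to ACTB, GAPDH, POLR2A; bidirectional fit versus DMSO.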

[17] = read-out: Cytochrome P450 3A4 (Homo sapiens) (UniProt P08684); test: LTEA_HepaRG_CYP3A4: Life Technologies and Expression Analysis (LTEA) Assay for CYP3A4 using HepaRG (AID 2283487)
Summary of the method: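 In a human hepatic line (HepaRG), duplicate wells were treated 48 h with up to 100 uM chemical in half-log dilutions. Endpoint: CYP3A4 mRNA induction or loss relative to 0.5% DMSO vehicle, by qRT-PCR.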

[18] = read-out: DNA damage-inducible transcript 3 (DDIT3), DDIT3 (gene 1649); test: LTEA_HepaRG_DDIT3: Life Technologies and Expression Analysis (LTEA) Assay for DNA damage-inducible transcript 3 (DDIT3) using HepaRG (AID 2283488)
Summary of the method: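 Cells are human HepaRG liver cells treated for 48 h with eight half-log concentrations up to 100 uM in 0.5% DMSO. Transcript levels come from qRT-PCR normalized to three housekeeping genes, with activity fitted in both directions relative to vehicle.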

[19] = read-out: Pro-epidermal growth factor (Homo sapiens) (UniProt P01133); test: LTEA_HepaRG_EGF: Life Technologies and Expression Analysis (LTEA) Assay for Epidermal growth factor (EGF) using HepaRG (AID 2283489)
Summary of the method: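 Differentiated human HepaRG cells, plated 48 h then switched to serum-free induction medium, were exposed for 48 h to test chemicals (8-point half-log series, top 100 uM, 0.5% DMSO). EGF mRNA was quantified by qRT-PCR, normalized to ACTB, GAPDH, POLR2A.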

[20] = read-out: Apolipoprotein A-V (APOA5) gene, APOA5 (gene 116519); test: LTEA_HepaRG_APOA5: Life Technologies and Expression Analysis (LTEA) Assay for Apolipoprotein A-V (APOA5) gene using HepaRG (AID 2283474)
Summary of the method: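 Differentiated human HepaRG cells were exposed in duplicate for 48 h to eight half-log concentrations from 100 uM in 0.5% DMSO. APOA5 mRNA was quantified by TaqMan qRT-PCR, normalized to ACTB, GAPDH and POLR2A, and fitted bidirectionally against DMSO.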

Measured: AC50

Chain of Apoptosis regulator Bcl-2 (Homo sapiens) (P10415 whole entry, looked up): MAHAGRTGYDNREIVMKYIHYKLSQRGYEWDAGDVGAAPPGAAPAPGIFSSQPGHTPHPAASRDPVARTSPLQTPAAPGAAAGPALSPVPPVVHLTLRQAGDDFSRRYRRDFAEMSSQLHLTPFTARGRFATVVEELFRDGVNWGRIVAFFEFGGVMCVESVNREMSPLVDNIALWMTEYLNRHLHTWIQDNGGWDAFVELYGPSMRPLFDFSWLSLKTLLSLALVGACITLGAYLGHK
Chain of Caspase-3 (Homo sapiens) (P42574 whole entry, looked up): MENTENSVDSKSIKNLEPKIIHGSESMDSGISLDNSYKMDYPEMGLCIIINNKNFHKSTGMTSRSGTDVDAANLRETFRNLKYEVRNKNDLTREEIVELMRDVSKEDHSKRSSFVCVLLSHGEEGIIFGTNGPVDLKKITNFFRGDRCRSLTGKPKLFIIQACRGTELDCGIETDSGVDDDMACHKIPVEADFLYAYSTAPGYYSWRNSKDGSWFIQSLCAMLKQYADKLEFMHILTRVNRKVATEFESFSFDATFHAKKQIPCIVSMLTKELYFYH
Chain of Cytochrome P450 3A4 (Homo sapiens) (P08684 whole entry, looked up): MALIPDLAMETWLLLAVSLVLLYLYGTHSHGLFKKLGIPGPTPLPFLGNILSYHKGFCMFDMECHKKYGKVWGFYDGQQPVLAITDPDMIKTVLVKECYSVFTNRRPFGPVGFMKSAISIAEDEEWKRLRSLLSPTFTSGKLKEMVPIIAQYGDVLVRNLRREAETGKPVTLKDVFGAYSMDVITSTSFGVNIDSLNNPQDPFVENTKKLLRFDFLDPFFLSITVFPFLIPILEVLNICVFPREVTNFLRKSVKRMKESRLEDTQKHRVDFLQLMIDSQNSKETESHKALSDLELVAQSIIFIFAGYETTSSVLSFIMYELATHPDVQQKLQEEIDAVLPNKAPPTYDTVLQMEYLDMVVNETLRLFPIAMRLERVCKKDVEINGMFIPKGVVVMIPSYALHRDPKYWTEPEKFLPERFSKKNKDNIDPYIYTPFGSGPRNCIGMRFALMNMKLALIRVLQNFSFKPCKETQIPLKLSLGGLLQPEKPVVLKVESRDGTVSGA
Chain of Cytochrome P450 2C19 (Homo sapiens) (P33261 whole entry, looked up): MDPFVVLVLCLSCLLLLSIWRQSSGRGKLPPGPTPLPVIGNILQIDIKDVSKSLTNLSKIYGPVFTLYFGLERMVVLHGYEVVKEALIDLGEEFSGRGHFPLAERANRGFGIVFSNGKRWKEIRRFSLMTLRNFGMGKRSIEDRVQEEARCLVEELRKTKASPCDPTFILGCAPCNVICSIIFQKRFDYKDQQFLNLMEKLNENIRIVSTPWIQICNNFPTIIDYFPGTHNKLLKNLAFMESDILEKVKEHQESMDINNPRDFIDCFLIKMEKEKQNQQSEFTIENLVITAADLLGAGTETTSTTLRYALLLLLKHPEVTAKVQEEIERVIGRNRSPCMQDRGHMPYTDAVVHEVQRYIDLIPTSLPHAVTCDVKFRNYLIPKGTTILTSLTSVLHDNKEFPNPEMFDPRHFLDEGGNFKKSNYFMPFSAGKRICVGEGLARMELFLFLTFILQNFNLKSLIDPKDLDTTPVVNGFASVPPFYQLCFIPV

CCOP(=S)(OCC)Oc1nc(Cl)n(C(C)C)n1
active: [3] 21.2 µM | [9] 11.3 µM | [11] 1.78 µM | [12] 12.7 µM | [15] 26.5 µM | [16] 42.3 µM | [17] 4.55 µM
not listed: [20]
inactive: all other assays above

O=C(O)c1c(Cl)ccc2cc(Cl)cnc12
not listed: [5]
inactive: all other assays above

CCNP(=S)(OC)O/C(C)=C/C(=O)OC(C)C (centres undefined)
active: [9] 18 µM | [11] 5.19 µM | [12] 8.66 µM | [15] 34.8 µM | [16] 68.4 µM | [17] 8.97 µM
not listed: [13]
inactive: all other assays above

COP(=O)(OC)O/C(C)=C/C(=O)N(C)C
not listed: [5]
inactive: all other assays above

COC(=O)N(C(=O)N1CO[C@@]2(C(=O)OC)Cc3cc(Cl)ccc3C2=N1)c1ccc(OC(F)(F)F)cc1
active: [3] 40 µM | [4] 12.7 µM | [9] 10.4 µM | [11] 0.89 µM | [12] 9.46 µM | [14] 64.8 µM | [15] 24 µM | [16] 25.6 µM | [17] 9.42 µM
inactive: [1] | [2] | [20] | [6] | [7] | [8] | [10] | [18] | [19]

CCN(CC)C(=O)C(C)Oc1cccc2ccccc12 (centres undefined)
active: [3] 73.6 µM | [20] 79.3 µM | [9] 26.4 µM | [11] 12 µM | [12] 12.6 µM | [15] 73.5 µM | [16] 79.1 µM | [17] 2.65 µM
inactive: all other assays above
